Screening data (PubChem BioAssay)
TDP1 cell noCPT: qHTS for Inhibitors of human tyrosyl-DNA phosphodiesterase 1 (TDP1): qHTS in cells in absence of CPT | DT40 Tdp1-/- hTDP1 cells, no CPT, ATP luminescence, 48 h | Potency, µM (doses to about 46.2 µM), without a hit: at the highest dose activity change, negative = growth inhibition, hits mostly inhibitors | 420,000 compounds, 15% hits; further: potency means the concentration at half of the fitted maximal effect; nearly all actives have a fitted effect of over 55% in size
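Compound effects on proliferation are scored in DT40 Tdp1-/-;hTDP1 cells in the absence of CPT. ATP levels (CellTiter-Glo luminescence) are recorded after a ≥48 hr, 37 °C incubation.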
IL-1B inflam inh: qHTS for Inhibitors of Inflammasome Signaling: IL-1-beta AlphaLISA Primary Screen; THP-1 LPS/ATP IL-1B secretion, AlphaLISA, 16 h; stronger effect = lower value; activity change, % at 57.5 µM; 360,000 compounds, 4.7% hits; AID 743279, 2014; in the data active means activity change below about -50%; inconclusive means mostly about -30% to -49%
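THP-1 cells pretreated 1 hr with compounds (up to 57.5 uM final), then stimulated with LPS (250 ng/mL final) plus ATP (1.25 mM final); secreted IL-1B measured by AlphaLISA after 16 hr, decreased signal indicating inhibition.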
12-LOX inh: Primary qHTS assay for inhibitors of human arachidonate 12S-lipoxygenase (ALOX12): Round 2. Potency, µM (top dose mostly 108 µM), for the others: at the top dose activity change, negative = inhibition, most hits filed as inhibitors. Polyunsaturated fatty acid lipoxygenase ALOX12 (Homo sapiens), P18054. 580,000 compounds, 1.1% hits. purified 12hLO, xylenol orange hydroperoxide absorbance; further: potency means the concentration at half of the fitted maximal effect
Target sequence (P18054 whole entry, looked up): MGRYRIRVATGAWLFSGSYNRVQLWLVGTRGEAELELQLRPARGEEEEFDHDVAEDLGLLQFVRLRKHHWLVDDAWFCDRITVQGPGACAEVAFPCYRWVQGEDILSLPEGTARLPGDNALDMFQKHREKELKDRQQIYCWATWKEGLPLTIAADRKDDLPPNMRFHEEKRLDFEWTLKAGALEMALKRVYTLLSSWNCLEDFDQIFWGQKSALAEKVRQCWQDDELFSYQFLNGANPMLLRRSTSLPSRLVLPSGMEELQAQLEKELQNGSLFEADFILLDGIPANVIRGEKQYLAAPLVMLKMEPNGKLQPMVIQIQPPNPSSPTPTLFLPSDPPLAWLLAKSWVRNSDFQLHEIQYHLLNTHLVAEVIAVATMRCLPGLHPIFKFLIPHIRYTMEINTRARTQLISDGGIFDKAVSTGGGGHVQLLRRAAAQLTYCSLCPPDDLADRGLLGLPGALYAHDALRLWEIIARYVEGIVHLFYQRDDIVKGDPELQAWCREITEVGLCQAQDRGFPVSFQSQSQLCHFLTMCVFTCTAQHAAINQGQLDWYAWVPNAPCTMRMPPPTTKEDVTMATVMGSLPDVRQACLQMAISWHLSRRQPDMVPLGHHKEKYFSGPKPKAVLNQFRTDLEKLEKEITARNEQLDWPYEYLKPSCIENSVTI
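Hydroperoxide product was detected by ferrous iron/xylenol orange as the 573 to 405 nm absorbance ratio. Arachidonic acid at 40 uM (final) was turned over for 30 min at room temperature by 150 nM human 12hLO, pH 7.0 Hepes buffer, after 15 min compound preincubation.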
HT1080NT lethal: qHTS for induction of synthetic lethality in tumor cells producing 2HG: qHTS for the HT-1080-NT fibrosarcoma cell line; Potency, µM (highest dose often 46.1 µM), without a hit: at the highest dose activity, negative = less viability, most hits filed as cytotoxic; AID 686970, 2013; 360,000 compounds, 1.6% hits; HT-1080-NT fibrosarcoma viability, CellTiter-Glo ATP luminescence, 48 h;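 further: NT is the 2HG producing partner of a matched IDH1 knockdown line; potency means the concentration at half of the fitted maximal effect; 0% = DMSO-treated cells and -100% = media-only wells without cells; nearly all actives have a fitted effect of over 55% in size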
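Compounds were tested in concentration-response format on HT-1080-NT cells for 48 hours at 37 degrees C. Cell viability came from CellTiter-Glo luminescence; curves were classified by r2, response magnitude and activity.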
HT1080 IDH1KD tx: qHTS for induction of synthetic lethality in tumor cells producing 2HG: qHTS for the HT-1080-IDH1KD cell line. AID 686971, 2013. HT-1080 IDH1 knockdown viability, ATP luminescence, 48 h. 360,000 compounds, 2% hits. Potency, µM (titrated, usually from 46.1 µM), without a hit: at the top dose activity, negative = toxicity, most hits filed as cytotoxic;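 further: potency means the concentration at half of the fitted maximal effect; 0% = DMSO wells and -100% = cell-free medium wells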
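Assay cells: HT-1080 with IDH1 knockdown, 750 per well, RPMI/5% FBS. Exposure: 48 h at 37 °C following 2 h pre-incubation. Read: CellTiter-Glo luminescence; fitted concentration-response, curve class assigned.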
TDP1 cell CPT: qHTS for Inhibitors of human tyrosyl-DNA phosphodiesterase 1 (TDP1): qHTS in cells in presence of CPT; chicken DT40 Tdp1-/-;hTDP1 cells + 20 nM CPT, ATP luminescence, 48 h; 420,000 compounds, 12% hits; Potency, µM (highest dose often 46.2 µM), for the others: top-dose activity change, negative = growth inhibition, hits mostly inhibitors; AID 686979, 2013; further: potency means the concentration at half of the fitted maximal effect; nearly all actives have a fitted effect of over 55% in size
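Cell growth measured by CellTiter-Glo luminescence after a minimum 48 h, 37 C compound exposure with 20 nM CPT in Tdp1-knockout DT40 cells stably expressing hTDP1, seeded 400/well; qHTS titration format.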
Numbers without * were called inactive; ? = inconclusive; nt = no result given; ! = not active in a repeat; [ ] = another dose, or the depositor's remark. Shown is part of a subset that was picked to be rich in hits. Unless noted, the call rests on the fitted dose curve; in most records, active means well fitted curve in the direction sought with a large enough effect; inconclusive means small, poorly fitted or top-dose-only effect, or another doubt; inactive means no such curve, though single readings can be large; an effect the other way counts as inactive or inconclusive. Unless noted, on the % scale 0 is the no-effect control and ±100 the full control effect.

SMILES	TDP1 cell noCPT	IL-1B inflam inh	12-LOX inh	HT1080NT lethal	HT1080 IDH1KD tx	TDP1 cell CPT
CCN(CCCNC(=O)c1cc2c(=O)n(C)c3ccccc3c2s1)Cc1ccccc1	20.6µM*	nt	1.6%	nt	nt	14.6µM*
O=C(/C=C/c1ccccc1)Nc1nc2n(n1)C(c1ccc(Cl)cc1)C=C(c1ccccc1)N2 (stereo not given)	23.1µM*	nt	3.4%	nt	nt	20.6µM*
CC(C)CCSCC(=O)NCc1cccc(CN2CCCC2)c1	nt	nt	-21.5%	nt	nt	nt
OC(COc1ccc(Cl)cc1)CN1C2=NCCCN2c2ccccc21 (stereo not given)	20.6µM*	-17.3	0.0%	?	?	20.6µM*
Cc1ccsc1C(=O)N1CCC(c2nn(C)c3c2COCC3)CC1	nt	nt	24.3%	nt	nt	nt
O=C(CC1Sc2ncnn2C1=O)Nc1ccccc1 (stereo not given)	14.6µM*	-6.1	-10.1%	14.3%	-0.8%	7.31µM*
CCOc1ccc(-c2cc3nc(C4CCN(C(=O)OC(C)(C)C)CC4)c(C(=O)Nc4ccc(C)c(F)c4)cn3n2)cc1	7.31µM*	nt	6.8%	nt	nt	9.2µM*
COc1ccccc1C(=O)N1CCN(c2oc(-c3ccccc3OC)nc2C#N)CC1	nt	nt	-19.1%	nt	nt	nt
N#Cc1ccc(CSc2nnc(-c3ccccc3)n2Cc2ccco2)cc1	29.1µM*	-28.1	2.5%	-9.0%	?	?
Fc1ccc(-c2cnc3n[nH]c(-c4ccccc4)c3n2)cc1	nt	nt	11.3%[176 µM]	nt	nt	nt
CCc1ccc(S(=O)(=O)NCc2cccn2Cc2cccc(C)c2)cc1	?	nt	-35.6%	nt	nt	?
Cc1ccccc1-n1c(=O)c2c3c(sc2n2cnnc12)CCCC3	16.4µM*	nt	?	nt	nt	14.6µM*
COc1ccccc1N1CCN(S(=O)(=O)c2ccc3nc(-c4ccccc4)[nH]c3c2)CC1	20.6µM*	?	2.1%	-5.8%	-5.9%	?
O=C1CC(c2ccccc2)N(Cc2ccncc2)CCCN(C(=O)NCc2ccccc2)CCN1 (stereo not given)	nt	nt	-3.7%	nt	nt	nt
COCCc1noc([C@@H]2CN(Cc3cccc(OC)n3)C[C@H]2CO)n1	nt	nt	86.1%	nt	nt	nt
COc1ccc(CCN2C(=O)N(c3ccccc3)C(=O)C2CC(=O)Nc2ccccc2)cc1 (stereo not given)	25.9µM*	nt	1.9%	nt	nt	?
Cc1cc(=O)oc2c3c4c(cc12)OCCN4CCC3	-28.8%	10.7	6.3%	6.3%	-7.9%	?
O=C(O/N=C1\C(=O)N(c2ccccc2)c2ccccc21)C1CC1	-18.5%	-8.4	-12.4%	-18.0%	-20.6%	?
CC(=O)N1CCCc2cc(S(=O)(=O)N3CCCC(C(=O)NCc4ccccc4)C3)ccc21 (stereo not given)	25.9µM*!	-14.4	0.4%	0.4%	0.9%	?
CC(Oc1ccccc1)C(=O)Nc1ccccc1C(=O)OCc1cc(=O)n2nc(C3CC3)sc2n1 (stereo not given)	7.31µM*	nt	-22.9%	nt	nt	3.66µM*
Cc1ccc(-c2cc(C(=O)N/N=C/C=C/c3ccccc3)n[nH]2)s1	?	-7.0	-2.4%	?	-24.9%	16.4µM*
OCCNCc1cc(Br)ccc1OCc1ccc(F)cc1	?	-80.7*	-1.8%	-1.9%	-5.3%	?
Clc1ccc(-c2[nH]ncc2N=Nc2ccccc2)cc1	?	?	?	-24.7%	?	?
O=C(NCc1ccc2c(c1)OCO2)c1nc(-c2ccsc2)c2ccccn12	nt	nt	9.3%	nt	nt	nt
CSc1ccccc1NC(=O)c1cc(F)cc(F)c1	nt	nt	-1.4%	nt	nt	nt
SMILES	TDP1 cell noCPT	IL-1B inflam inh	12-LOX inh	HT1080NT lethal	HT1080 IDH1KD tx	TDP1 cell CPT
N#CC1=C(Nc2ccccc2)SC=C(c2ccccc2)N=C1N1CCOCC1	29.1µM*	-7.4	1.4%	-1.4%	0.2%	5.8µM*
COc1ccccc1C(=O)N1CCCCCC1c1nc(C)no1 (stereo not given)	nt	nt	39.1%	nt	nt	nt
Cc1ccc(NC(=O)C2CCN(S(=O)(=O)c3ccc(N4CCCC4=O)cc3)CC2)cc1Cl	4.11µM*	-5.4	-8.3%	?	?	5.8µM*
CCN(CC)C(=O)COc1ccc(-c2nnc(N3CCCCC3)c3ccccc23)cc1	?	-11.4	-2.1%	-1.5%	-5.2%	-25.8%
CCN1CCN(c2ccc(NC(=O)c3ccc([N+](=O)[O-])o3)cc2Cl)CC1	0.517µM*	-106.8*	0.0%	?	13µM*	0.581µM*
O=C1NC(=NC2CCCC2)C2(CCCN(CC3CC3)C2)N1c1cc(F)cc(F)c1 (stereo not given)	nt	nt	-0.1%[6.33 µM]	nt	nt	nt
CCOC(=O)OC(C)OC1=C(C(=O)Nc2ccccn2)N(C)S(=O)(=O)c2ccccc21 (stereo not given)	2.11µM*	nt	nt	nt	nt	?
COc1cccc(C(=O)COc2cccc(NC(=O)c3ccco3)c2)c1	?	-12.7	5.8%	-13.4%	-10.1%	-27.1%
CO[C@H]1CN(C)C(=O)c2cc(NC(=O)C3CCOCC3)ccc2OC[C@H](C)N(Cc2nccs2)C[C@H]1C	-5.9%	-62.4*	-12.6%	14.4%	11.5%	0.7%
C=C(C)CSc1nc2sc3c(c2c(=O)n1Cc1ccccc1)CC(C)(CC)OC3 (stereo not given)	11.6µM*	nt	-0.1%	nt	nt	?
COc1ccc2nc(CO[C@H]3CN(Cc4ccc(S(C)(=O)=O)cc4)C[C@H]3F)[nH]c2c1	nt	nt	-29.7%[176 µM]	nt	nt	nt
Cc1ccc(S(=O)(=O)N(C)Cc2ccc(C(=O)N/N=C/c3ccc(OC(F)F)cc3)cc2)cc1	20.6µM*	9.8	-18.4%	-2.8%	-8.8%	14.6µM*
CC(=O)c1ccc(NC(=O)CN2C(=O)NC3(CCC(C)CC3)C2=O)cc1 (stereo not given)	nt	nt	-5.3%	nt	nt	nt
COC(=O)c1ccc(-n2c(C)cc(C(=O)CSc3ccc(NC(C)=O)cc3)c2C)cc1	23.1µM*	-20.7	-16.2%	-4.0%	-9.9%	?
COCCCn1c(-c2ccc(Cl)cc2)n[nH]c1=S	18.4%	-4.5	?	1.0%	-1.0%	-8.9%
COc1ccc(CCNC(=O)CSCc2nc(-c3cccc(C)c3)oc2C)cc1OC	?	nt	2.2%	nt	nt	20.6µM*
COc1ccc(Cn2ccc3nc(C)c(C(=O)N4CCN(c5cccc(OC)c5)CC4)cc3c2=O)cc1	?	nt	7.9%	nt	nt	14.6µM*
